# Reference: PubChem BioAssay (EPA / NIEHS)
# “And” between values parts separate entries of the source, which are not always exact repeats. Equal values may be shown once. More than one record can exist for a structure, and the calls need not agree. The source made the active and inactive calls. How the source made its calls: active means hit-call score of the fitted dose curve at least 0.9, where 1 is the maximum; inactive means score below 0.9.
# Legend:
# [1] = read-out: TIMP metallopeptidase inhibitor 2 (TIMP2), TIMP2 (gene 7077); assay: BSK_KF3CT_TIMP2: BioMAP Diversity Plus: KF3CT Assay for TIMP metallopeptidase inhibitor 2 (TIMP2) Biomarker Activity (AID 2283071); conditions: primary human keratinocytes with fibroblasts; actives raise or lower the signal
# Outline: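 TIMP-2 measured by ELISA at 24 h in human keratinocyte/fibroblast primary co-cultures exposed to chemicals. Both increases and decreases were fitted against DMSO. Parallel cultures were stained with SRB for total protein as an overt-cytotoxicity check.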
# [2] = read-out: Transforming growth factor beta 1 (TGFb1), TGFB1 (gene 7040); assay: BSK_KF3CT_TGFb1: BioMAP Diversity Plus: KF3CT Assay for Transforming growth factor beta 1 (TGFb1) Biomarker Activity (AID 2283072); conditions: primary human keratinocytes with fibroblasts; actives raise or lower the signal
# Outline: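 ELISA quantifies TGF-b1 at 24 h post-dose in a primary human skin co-culture of keratinocytes and fibroblasts, with gain or loss judged against DMSO. Parallel SRB total-protein staining flags overt cytotoxicity.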
# [3] = read-out: C-C motif chemokine 2 (Homo sapiens) (UniProt P13500); assay: BSK_KF3CT_MCP1: BioMAP Diversity Plus: KF3CT Assay for Monocyte Chemoattractant Protein 1 (MCP1/CCL2) Biomarker Activity (AID 2283073); conditions: primary human keratinocytes with fibroblasts; actives raise or lower the signal
# Outline: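 Human keratinocyte–foreskin fibroblast co-culture; MCP-1 measured by ELISA 24 h after dosing. Bidirectional fit vs DMSO; cytotoxicity tracked by SRB total protein in parallel cultures.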
# [4] = read-out: Matrix Metallopeptidase 9 (MMP9), MMP9 (gene 4318); assay: BSK_KF3CT_MMP9: BioMAP Diversity Plus: KF3CT Assay for Matrix Metallopeptidase 9 (MMP9) Biomarker Activity (AID 2283074); conditions: primary human keratinocytes with fibroblasts; actives raise or lower the signal;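 further: MMP9 protein level quantified by ELISA in the co-culture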
# Outline: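 Values come from bidirectional fitting relative to DMSO of MMP-9 levels, which were measured by ELISA. Measurements were taken 24 h after chemical dosing of a keratinocyte and foreskin fibroblast co-culture.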
# [5] = read-out: urokinase plasminogen activator (uPA), PLAU (gene 5328); assay: BSK_KF3CT_uPA: BioMAP Diversity Plus: KF3CT Assay for urokinase plasminogen activator (uPA) Biomarker Activity (AID 2283075); conditions: primary human keratinocytes with fibroblasts; actives raise or lower the signal
# Outline: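 Values derive from bidirectional fitting against DMSO controls. Keratinocyte/foreskin fibroblast co-cultures received chemical; 24 h later uPA was detected by ELISA, with SRB total-protein staining in parallel wells for overt cytotoxicity.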
# CD40, CD40 (gene 958) [6] = assay: BSK_LPS_CD40: BioMAP Diversity Plus: LPS Assay for CD40 Biomarker Activity (AID 2283076); conditions: primary human HUVEC with PBMC; actives raise or lower the signal
# Outline: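 HUVEC plus PBMC co-culture stimulated with LPS; CD40 quantified by ELISA 24 h after compound dosing. Fitting was bidirectional relative to DMSO. SRB staining of parallel cultures flagged overt cytotoxicity.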
# [7] = read-out: E-selectin (Homo sapiens) (UniProt P16581); assay: BSK_LPS_Eselectin: BioMAP Diversity Plus: LPS Assay for Eselectin Biomarker Activity (AID 2283077); conditions: primary human HUVEC with PBMC; actives raise or lower the signal
# Outline: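 Human umbilical vein endothelial cells co-cultured with PBMC under LPS stimulation; cell-surface E-selectin measured by ELISA 24 h after dosing. Change in either direction versus DMSO, with SRB total-protein staining in parallel cultures for cytotoxicity.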
# [8] = read-out: Interleukin-8 (IL8), CXCL8 (gene 3576); assay: BSK_LPS_IL8: BioMAP Diversity Plus: LPS Assay for Interleukin-8 (IL8) Biomarker Activity (AID 2283078); conditions: primary human HUVEC with PBMC; actives raise or lower the signal
# Outline: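 Human umbilical vein endothelial cells co-cultured with PBMC, LPS-stimulated, exposed to compound for 24 h. IL-8 quantified by ELISA; fitted in both directions against DMSO, with SRB total-protein staining of parallel cultures for cytotoxicity.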
# [9] = BSK_LPS_SRB: Viability Assessment in the BioMAP Diversity Plus: LPS Assay (AID 2283079); conditions: primary human HUVEC with PBMC;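 further: total protein by sulforhodamine B absorbance as a cytotoxicity measure; measured one day after compound addition; fitted in both directions against DMSO so loss or gain of signal counts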
# Outline: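 Co-culture of human umbilical vein endothelial cells and PBMC, read 24 h after dosing. Total protein by 0.1% SRB staining after 10% TCA fixation, absorbance at 560 nm; bidirectional fit against DMSO.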
# [10] = read-out: Interleukin-1 alpha (IL1a), IL1A (gene 3552); assay: BSK_LPS_IL1a: BioMAP Diversity Plus: LPS Assay for Interleukin-1 alpha (IL1a) Biomarker Activity (AID 2283080); conditions: primary human HUVEC with PBMC; actives raise or lower the signal
# Outline: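 Human umbilical vein endothelial cells co-cultured with PBMC and stimulated with LPS; IL-1a measured by ELISA 24 h after dosing. Bidirectional fitting against DMSO; cytotoxicity checked by SRB staining in parallel cultures.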
# [11] = read-out: Monocyte Chemoattractant Protein-1 (MCP1), CCL2 (gene 6347); assay: BSK_LPS_MCP1: BioMAP Diversity Plus: LPS Assay for Monocyte Chemoattractant Protein-1 (MCP1) Biomarker Activity (AID 2283081); conditions: primary human HUVEC with PBMC; actives raise or lower the signal;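 further: secreted MCP-1 protein quantified by ELISA in culture supernatant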
# Outline: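 Human umbilical vein endothelial cells co-cultured with PBMC, LPS-stimulated; secreted MCP-1 measured by ELISA 24 h after compound addition. Bidirectional curve fitting against DMSO baseline; SRB total-protein staining in parallel cultures for cytotoxicity.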
# [12] = BSK_LPS_PGE2: BioMAP Diversity Plus: LPS Assay for Prostaglandin E2 (PGE2) Biomarker Activity (AID 2283082); conditions: primary human HUVEC with PBMC; actives raise or lower the signal;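 on AC50: secreted prostaglandin E2 measured by ELISA in LPS-stimulated co-culture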
# Outline: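 PGE2 release measured by ELISA in an LPS-activated co-culture of human umbilical vein endothelial cells and peripheral blood mononuclear cells, read at 24 h post-dosing. DMSO served as baseline for bidirectional curve fitting.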
# [13] = read-out: Macrophage colony-stimulating factor (MCSF), CSF1 (gene 1435); assay: BSK_LPS_MCSF: BioMAP Diversity Plus: LPS Assay for Macrophage colony-stimulating factor (MCSF) Biomarker Activity (AID 2283083); conditions: primary human HUVEC with PBMC; actives raise or lower the signal
# Outline: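 HUVEC–PBMC co-culture, M-CSF measured by ELISA 24 h after chemical dosing. Fitted in both directions relative to DMSO as negative control; overt cytotoxicity assessed by SRB total-protein staining in parallel cultures.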
# [14] = read-out: Tissue Factor, F3 (gene 2152); assay: BSK_LPS_TissueFactor: BioMAP Diversity Plus: LPS Assay for Tissue Factor Biomarker Activity (AID 2283084); conditions: primary human HUVEC with PBMC; actives raise or lower the signal
# Outline: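 Human umbilical vein endothelial cells co-cultured with PBMC were dosed with compound. Cell-surface CD142 was measured by ELISA 24 h later. Activity was fitted bidirectionally against DMSO, with SRB total-protein staining in parallel cultures for cytotoxicity.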
# [15] = read-out: Tumor necrosis factor (Homo sapiens) (UniProt P01375); assay: BSK_LPS_TNFa: BioMAP Diversity Plus: LPS Assay for Tumour Necrosis Factor alpha (TNFa) Biomarker Activity (AID 2283085); conditions: primary human HUVEC with PBMC; actives raise or lower the signal;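 on AC50: TNFa protein level quantified by ELISA in the co-culture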
# Outline: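 TNFa was quantified by ELISA in LPS-activated co-cultures of human endothelial cells and PBMC, 24 h post-dosing. Both increases and decreases versus DMSO were fitted.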
# [16] = read-out: Vascular cell adhesion molecule 1 (VCAM1), VCAM1 (gene 7412); assay: BSK_LPS_VCAM1: BioMAP Diversity Plus: LPS Assay for Vascular cell adhesion molecule 1 (VCAM1) Biomarker Activity (AID 2283086); conditions: primary human HUVEC with PBMC; actives raise or lower the signal
# Outline: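 VCAM-1 quantified by ELISA in an LPS-activated co-culture of human endothelial cells and peripheral blood mononuclear cells, read 24 h post-treatment. Fitted in both directions versus DMSO; parallel SRB staining flags overt cytotoxicity.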
# CD38, CD38 (gene 952) = assay: BSK_SAg_CD38: BioMAP Diversity Plus: SAg Assay for CD38 Biomarker Activity (AID 2283087); conditions: primary human HUVEC with PBMC; actives raise or lower the signal
# Outline: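 CD38 quantified by ELISA (fluorescence) in a superantigen-activated endothelial cell–PBMC co-culture at 24 h post-dose. Activity fitted in both directions relative to DMSO; parallel SRB and Alamar Blue cytotoxicity read-outs.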
# CD40, CD40 (gene 958) [17] = assay: BSK_SAg_CD40: BioMAP Diversity Plus: SAg Assay for CD40 Biomarker Activity (AID 2283088); conditions: primary human HUVEC with PBMC; actives raise or lower the signal
# Outline: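 HUVEC plus PBMC co-culture, superantigen-activated, with CD40 read by ELISA 24 h after dosing. Curves fitted in both directions against DMSO. Overt cytotoxicity checked by parallel SRB total-protein staining.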
# CD69, CD69 (gene 969) = assay: BSK_SAg_CD69: BioMAP Diversity Plus: SAg Assay for CD69 Biomarker Activity (AID 2283089); conditions: primary human HUVEC with PBMC; actives raise or lower the signal;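 further: cell surface CD69 protein quantified by ELISA with fluorescence detection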
# Outline: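 Values derive from bidirectional fitting relative to DMSO vehicle. Cells: umbilical vein endothelium plus peripheral blood mononuclear cells, treated 24 h before fluorescent ELISA for CD69.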
# Chain of Tumor necrosis factor (Homo sapiens) (P01375 whole entry, looked up): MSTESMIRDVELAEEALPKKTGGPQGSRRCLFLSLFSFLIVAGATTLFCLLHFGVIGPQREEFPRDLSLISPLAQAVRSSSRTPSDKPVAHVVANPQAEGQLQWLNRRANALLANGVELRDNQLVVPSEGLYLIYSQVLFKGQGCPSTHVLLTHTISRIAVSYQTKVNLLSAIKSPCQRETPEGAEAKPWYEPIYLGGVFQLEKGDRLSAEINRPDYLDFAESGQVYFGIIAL
# Chain of E-selectin (Homo sapiens) (P16581 whole entry, looked up): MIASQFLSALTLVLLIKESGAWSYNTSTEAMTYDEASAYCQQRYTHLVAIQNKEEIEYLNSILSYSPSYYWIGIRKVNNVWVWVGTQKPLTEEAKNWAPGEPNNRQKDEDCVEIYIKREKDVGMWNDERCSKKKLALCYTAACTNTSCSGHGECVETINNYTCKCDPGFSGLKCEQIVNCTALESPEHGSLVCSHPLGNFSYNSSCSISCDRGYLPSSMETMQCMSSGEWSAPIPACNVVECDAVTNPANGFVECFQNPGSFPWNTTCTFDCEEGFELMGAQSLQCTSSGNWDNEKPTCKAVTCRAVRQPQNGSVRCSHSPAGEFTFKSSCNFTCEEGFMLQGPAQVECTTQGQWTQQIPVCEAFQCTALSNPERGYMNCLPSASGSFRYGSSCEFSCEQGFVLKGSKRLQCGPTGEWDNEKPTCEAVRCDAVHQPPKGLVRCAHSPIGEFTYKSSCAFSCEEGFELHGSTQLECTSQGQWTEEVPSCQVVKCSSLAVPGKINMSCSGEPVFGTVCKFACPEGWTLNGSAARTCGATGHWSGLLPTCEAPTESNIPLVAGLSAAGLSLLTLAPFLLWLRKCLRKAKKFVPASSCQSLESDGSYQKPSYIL
smiles,measurement,setting,value
CCC(CC)Nc1c([N+](=O)[O-])cc(C)c(C)c1[N+](=O)[O-],outcome,[1],inactive
same,outcome,[2],inactive
same,outcome,[3],inactive
same,AC50,[4],8.34 µM (active)
same,outcome,[5],inactive
same,AC50,"CD40, CD40 (gene 958) [6]",20 µM (active)
same,AC50,[7],16.8 µM (active)
same,AC50,[8],18 µM (active)
same,AC50,[9],20 µM (active)
same,AC50,[10],36.1 µM (active)
same,AC50,[11],20 µM (active)
same,outcome,[12],inactive
same,AC50,[13],18.9 µM (active)
same,outcome,[14],inactive
same,AC50,[15],26.4 µM (active)
same,AC50,[16],15 µM (active)
same,AC50,"CD38, CD38 (gene 952)",28.5 µM (active)
same,AC50,"CD40, CD40 (gene 958) [17]",20 µM (active)
same,AC50,"CD69, CD69 (gene 969)",20 µM (active)
O=[N+]([O-])c1cc(C(F)(F)F)c(Cl)c([N+](=O)[O-])c1Nc1ncc(C(F)(F)F)cc1Cl,AC50,[1],588 nM (active) and 11.3 µM (active)
same,AC50,[2],7.7 µM (active)
same,outcome,[2],inactive
same,AC50,[3],1.71 µM (active) and 15.5 µM (active)
same,AC50,[4],991 nM (active) and 5.6 µM (active)
same,AC50,[5],1.37 µM (active) and 7.61 µM (active)
same,AC50,"CD40, CD40 (gene 958) [6]",1.44 µM (active) and 6.49 µM (active)
same,AC50,[7],1.55 µM (active) and 3.22 µM (active)
same,AC50,[8],2.33 µM (active) and 3.94 µM (active)
same,AC50,[9],2 µM (active) and 3.96 µM (active)
same,AC50,[10],1.35 µM (active) and 2.31 µM (active)
same,AC50,[11],1.52 µM (active) and 3.74 µM (active)
same,AC50,[12],7.89 µM (active) and 3.71 µM (active)
same,AC50,[13],1.49 µM (active) and 2.86 µM (active)
same,AC50,[15],1.81 µM (active)
same,outcome,[15],inactive
same,AC50,[16],1.5 µM (active) and 2.05 µM (active)
same,AC50,"CD38, CD38 (gene 952)",1.35 µM (active) and 2.58 µM (active)
same,AC50,"CD40, CD40 (gene 958) [17]",1.51 µM (active) and 1.86 µM (active)
same,AC50,"CD69, CD69 (gene 969)",1.91 µM (active) and 3.73 µM (active)
